# Measurements reported in PubChem BioAssay (NCI).
# “And” between values parts separate entries of the source, which are not always exact repeats. Identical values can stand only once. The panel holds about 83,000 compounds, 20% with a hit somewhere; the sample as a whole holds those more often.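 Results are percent growth after 48 hours of single-concentration exposure. 100 means growth as in untreated cells, lower positive values show inhibition; negative values down to -100 show cell death.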 Unmarked numbers belong to inactive results. The source made the active and inactive calls. Rule for the calls: active = growth percent below 10; inactive = the rest.
# Key:
# Assay in all cases: NCI-60 one-dose screen, 48 h (100 = growth as untreated, 0 = no growth, -100 = all killed)
# Conditions in all cases: 10 µM unless noted
# [1] = tested on: HCT-15 colon
# [2] = tested on: HT29 colon
# [3] = tested on: SNB-75 CNS
# [4] = tested on: SNB-19 CNS
# [5] = tested on: U251 CNS
# [6] = tested on: PC-3 prostate
# [7] = tested on: SK-MEL-5 melanoma
# [8] = tested on: UACC-62 melanoma
# [9] = tested on: LOX IMVI melanoma
# [10] = tested on: SK-MEL-28 melanoma
# [11] = tested on: SK-MEL-2 melanoma
# [12] = tested on: EKVX NSCLC
# [13] = tested on: SN12C renal
# [14] = tested on: UO-31 renal
# [15] = tested on: TK-10 renal
# [16] = tested on: ACHN renal
# [17] = tested on: CAKI-1 renal
# [18] = tested on: A498 renal
# [19] = tested on: CCRF-CEM leukemia
# [20] = tested on: MOLT-4 leukemia
Compound,growth [1],growth [2],growth [3],growth [4],growth [5],growth [6],growth [7],growth [8],growth [9],growth [10],growth [11],growth [12],growth [13],growth [14],growth [15],growth [16],growth [17],growth [18],growth [19],growth [20]
Cc1ccc(C(=O)Nc2cccc(C(=O)NC(=S)Nc3ccc(S(N)(=O)=O)cc3)c2)cc1,80.5%,85.1%,50.5%,83.1%,84.4%,78.9%,49.8%,69.4%,78.8%,79.8%,82.7%,88.2%,76.8%,69.4%,104%,69.3%,49.5%,109%,84.5%,59.2%
O=C1NC(=NC23CC4CC(CC(C4)C2)C3)N/C1=C\c1ccc2ncccc2c1,-12% (active),1.49% (active),-66.3% (active),5.85% (active),-63.7% (active),-48.1% (active),-9.19% (active),23.6%,-76.9% (active),-3.01% (active),-5.99% (active),9.7% (active),-2.27% (active),14.7%,-22.9% (active),4.48% (active),-61.1% (active),-31% (active),-15% (active),-13% (active)
Cc1ccc(O)cc1Nc1nc(SCCN2CCOCC2)nc2c1cnn2CC(Cl)c1ccc(Br)cc1 (stereo not given),0.154% (active),-30.2% (active),4.06% (active),20.6%,15.4%,17%,-0.938% (active),15.6%,-88.4% (active),17.1%,-35.9% (active),21%,20%,6.07% (active),17.8%,1.87% (active),-31.5% (active),29.3%,5.71% (active),-24.6% (active)
O=C(N=Nc1c(O)[nH]c2ccc(Br)cc12)c1ccc2nc(-c3ccc(Cl)cc3)[nH]c2c1,58.9%,10.7%,-18% (active),-27.2% (active),-91.8% (active),10%,37.3%,-74.8% (active),-100% (active),-96.3% (active),2.45% (active),-14.1% (active),-50.8% (active),73.2%,54.3%,50.5%,68.1%,115%,7.74% (active),-0.379% (active)
CSc1ccc(OCc2nc3ccccc3n2-c2cccc(NS(C)(=O)=O)c2)cc1,115% and 93.4%,109% and 110%,79.6% and 68.9%,102% and 85.6%,104% and 76.9%,80.5% and 93.4%,98% and 104%,86.1% and 100%,88.9%,119% and 99.1%,104% and 107%,103% and 81.3%,118% and 96.6%,59.5% and 78.4%,118% and 128%,90.8% and 94.9%,76.7% and 85%,137% and 153%,96.7% and 98.6%,96.7% and 97.4%
CN(C(=O)CN1C(=O)/C(=C/c2ccco2)SC1=S)C1CCS(=O)(=O)C1 (stereo not given),87.5%,99.5%,89%,95.7%,102%,102%,98.5%,90%,91.6%,105%,98.5%,97.9%,104%,87.8%,122%,106%,93.5%,103%,80.3%,100%
O=C(N/N=C/c1ccc(B(O)O)s1)c1[nH]c2ccc(Br)cc2c1-c1ccccc1,-92.4% (active),-63.3% (active),-72.7% (active),-97.3% (active),-79.8% (active),-9.11% (active),-95.3% (active),-99.5% (active),-99.3% (active),-93.3% (active),-82.6% (active),-98.8% (active),-79.4% (active),-76.3% (active),-93.2% (active),-100% (active),-59.8% (active),-88.3% (active),-16.5% (active),-8% (active)
CCOc1ccc2[nH]c(=O)c(C(c3nnnn3CC3CCCO3)N3CCN(Cc4ccccc4)CC3)cc2c1 (stereo not given),99.7%,117%,-22.2% (active),38.5%,60.9%,94%,104%,76.3%,87.2%,101%,102%,86.9%,88.2%,99.9%,114%,61.2%,76.3%,76%,93.7%,101%
O=C(Nc1ccc(S(=O)(=O)N2CCCCC2)cc1)C(Cl)Cl,103%,109%,103%,93.7%,98%,107%,105%,106%,100%,130%,104%,95.4%,112%,97%,103%,109%,97.9%,111%,127%,117%
COc1cc(C=O)ccc1Oc1nc(Nc2ccc(F)cc2)nc(N(C)C)n1,88.4% and 18.6%,105% and 69.2%,47.7% and 58.3%,87.6% and 68.2%,85% and 36.5%,90.3% and 61.7%,32.3% and 76.3%,63% and 85.7%,54.3%,99.9% and 84.4%,62.6% and 85.2%,76.9% and 60.4%,92.2% and 58.5%,67.6% and 48.7%,84.2% and 86.8%,105% and 63.3%,69.2% and 58.3%,98.6% and 123%,86.1% and 18.1%,73.1% and 23.8%
COc1ccc(N=Nc2c(N)nn3c(-c4ccc([N+](=O)[O-])cc4)ccnc23)cc1,101%,96.3%,85.4%,108%,107%,101%,94.2%,94.5%,99.9%,101%,106%,97.5%,92.7%,97.1%,113%,107%,88.9%,114%,92%,96%
O=C(N/N=C/c1ccc(Cl)cc1)c1ccc(OCc2nc3ccc(Cl)cc3[nH]2)cc1,-47.1% (active),-55.7% (active),53.9%,35%,-88.5% (active),-10.1% (active),52.2%,47.5%,-81% (active),41%,47.7%,32.1%,30.4%,11.1%,12.4%,28.6%,73.6%,129%,66.7%,15%
Cn1cc(-c2cc3nc(-c4cn(C)c5ncccc45)cc(N)n3n2)c2cc(F)ccc21,69%,6.68% (active),52.9%,8.57% (active),-41.8% (active),32.5%,78.2%,80.3%,44.4%,92.8%,83.9%,69.8%,51.2%,52.6%,74.6%,17.6%,12.8%,138%,38.6%,55.5%
Cc1cccc(NCC(=O)N2CCN(c3ncnc4c3cnn4-c3ccccc3)CC2)c1,72.9%,83.5%,53.5%,88.9%,87.1%,70%,37.5%,34.6%,53.8%,59%,46.7%,53.7%,76.9%,34.3%,93.8%,45.4%,47.8%,108%,62.7%,58.2%
